# Experimental data reported in PubChem BioAssay (NCI).
# About 79,000 compounds went through this panel and 15% of them were active in at least one assay; those are over-represented in the sample as a whole. Values without a mark were called inactive. Active and inactive are the calls of the source. No stated cut-off is given here; in the data, active means growth inhibition above about 70%; inactive means the rest.
# Test: NCI Yeast Anticancer Drug Screen. Data for the wt2 strain (AID 169);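 further: 0% = growth of vehicle-treated yeast cultures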
# Conditions: S. cerevisiae wt2 strain growth inhibition, stronger effect = higher value
# Protocol: Growth inhibition of yeast strains with defined genetic alterations is measured as a screen for potential anti-cancer activity. Selected strains with alterations in DNA damage repair or cell cycle control were exposed to compounds and growth inhibition was measured relative to vehicle treated controls. The strain used in this assay is wt2
Compound,growth inhibition (at 1.2 µM),growth inhibition (at 3.7 µM),growth inhibition (at 11.0 µM),growth inhibition (at 33.0 µM),growth inhibition (at 100.0 µM)
CC(=O)SCCC[Si](C)(C)CCCSC(C)=O,-1%,-9%,-6%,5%,33%
O=C1c2ccccc2-c2nc3ccccc3nc21,-25%,-22%,-10%,28%,61%
C[Si](C)(C)CNC(=O)OCc1ccccc1,-1%,-1%,-1%,0%,3%
CC(C)c1cc(C(C)C)c(O)c(C([O-])[O-])c1.CC(C)c1cc(C(C)C)c(O)c(C([O-])[O-])c1.CC(C)c1cc(C(C)C)c(O)c(C([OH2+])[OH2+])c1.CC(C)c1cc(C(C)C)c(O)c(C([OH2+])[OH2+])c1.[Cu+2].[Cu+2].[OH3+].[OH3+],-4%,-2%,32%,70% (active),93% (active)
[O-][n+]1c2ccc(O)cc2nc2ccc(Cl)cc21,5%,11%,26%,46%,61%
COc1cc(C2SCC(=O)N2c2nnc(C(F)(F)F)s2)cc(OC)c1OC (stereo not given),-2%,-4%,-2%,-4%,-4%
COc1ccc2sc3cccc(NCCN(C)C)c3c(=O)c2c1,0%,-2%,0%,-1%,8%
O=C(/C=C\c1ccc(Cl)cc1Cl)c1cccs1,-5%,-1%,-3%,4%,7%
